{
  "source": "the supplement of paper PMC12494721",
  "note": "Where a name gives a salt, the structure may show the parent alone.",
  "data": [
    {"tested_on": "Escherichia coli IAI1", "experiment": "growth (OD595) fold change vs plate DMSO controls (fold change (ratio)); higher = more growth", "conditions": "incubation time: 27 h, anaerobic, 37 °C", "summary_of_the_method": "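Absorbance at 595 nm was read after shaking the anaerobic mGAM cultures, which had grown in 96-well plates for 27 h at 37 °C. After blank subtraction and background correction against 20 µM compound solutions in water, a calibration factor of 5 gave OD values. Growth is the fold change against the median of the plate's DMSO controls. Values are the mean of 2 biological replicates, with fold changes above 1.5 set to NA.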", "values": [
      {"smiles": "Oc1c(Cl)cc(Cl)c2cccnc12", "note": "[Chloroxine] (20 µM)", "growth": 0.966},
      {"smiles": "O=C1NCCN1CCN1CCC(c2cn(-c3ccc(F)cc3)c3ccc(Cl)cc23)CC1", "note": "[Sertindole] (20 µM)", "growth": 1.05},
      {"smiles": "CCSc1ccc2c(c1)N(CCCN1CCN(C)CC1)c1ccccc1S2", "note": "[Thiethylperazine maleate] (20 µM)", "growth": 1.05},
      {"smiles": "Cc1ccsc1/C=C/C1=NCCCN1C", "note": "[Morantel tartrate] (20 µM)", "growth": 1.07},
      {"smiles": "COc1cc(C)nc(-n2nc(C)cc2OC)n1", "note": "[Epirizole] (20 µM)", "growth": 0.98},
      {"smiles": "CCC1(c2ccccc2)NC(=O)N(C)C1=O", "note": "(centres undefined) [Mephenytoin] (20 µM)", "growth": 1.05},
      {"smiles": "CCCCCCCC/C=C\\CCCCCCCCCCCC(=O)O", "note": "[Erucic acid] (20 µM)", "growth": 1},
      {"smiles": "C#CCN(C)CCCOc1ccc(Cl)cc1Cl", "note": "[Clorgyline hydrochloride] (20 µM)", "growth": 0.993},
      {"smiles": "CC1=NN(c2ccccc2)C(=O)C1", "note": "[Edaravone] (20 µM)", "growth": 1.03},
      {"smiles": "CC(=O)N[C@H]1[C@H]([C@H](O)[C@H](O)CO)OC(C(=O)O)=C[C@@H]1NC(=N)N", "note": "[Zanamivir] (20 µM)", "growth": 1.02},
      {"smiles": "Cc1ccc(S(=O)(=O)NC(=O)NN2CCCCCC2)cc1", "note": "[Tolazamide] (20 µM)", "growth": 1.09},
      {"smiles": "CN1CCN(C2=Nc3cc(Cl)ccc3Nc3ccccc32)CC1", "note": "[Clozapine] (20 µM)", "growth": 0.997},
      {"smiles": "CCCNC(C)(C)C(=O)Nc1ccccc1C", "note": "[Quatacaine] (20 µM)", "growth": 0.991},
      {"smiles": "CN(C)c1cc(NC(=O)CNC(C)(C)C)c(O)c2c1C[C@H]1C[C@H]3[C@H](N(C)C)C(=O)C(C(N)=O)=C(O)[C@@]3(O)C(=O)C1=C2O", "note": "[Tigecycline] (20 µM)", "growth": 1.12}
    ]}
  ]
}
